In PubChem BioAssay AID493168 (National Center for Advancing Translational Sciences (NCATS), 2011):
Results filed as inconclusive are left out. Where a call stands in place of a potency, no number is given. The source made the active and inactive calls. The call rests on the fitted dose curve; in most records, active means well fitted inhibition curve with a large enough effect; inconclusive means small, poorly fitted or top-dose-only effect, or effect the other way; inactive means flat fitted curve, though single readings scatter.

Molecular target: Ubiquitin carboxyl-terminal hydrolase 2 (Homo sapiens) (UniProt O75604)
Assay: Confirmation Assay for Inhibitors of Ubiquitin-specific Protease USP2a Using CHOP2 as the Reporter; further: nearly all actives have a fitted effect of over 55% in size
Procedure, shortened: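 USP2 core (10 nM final) was preincubated with compound for 30 min at RT in Tris-HCl pH 8.0, CaCl2, beta-mercaptoethanol, CHAPS. Ub-CHOP2 and reporter substrate (25 nM final each) were added, and fluorescence (Ex 485/Em 531 nm) was read after 60 min.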
Potency means the concentration at half of the fitted maximal effect.

Sequence of Ubiquitin carboxyl-terminal hydrolase 2 (Homo sapiens) (O75604 whole entry, looked up): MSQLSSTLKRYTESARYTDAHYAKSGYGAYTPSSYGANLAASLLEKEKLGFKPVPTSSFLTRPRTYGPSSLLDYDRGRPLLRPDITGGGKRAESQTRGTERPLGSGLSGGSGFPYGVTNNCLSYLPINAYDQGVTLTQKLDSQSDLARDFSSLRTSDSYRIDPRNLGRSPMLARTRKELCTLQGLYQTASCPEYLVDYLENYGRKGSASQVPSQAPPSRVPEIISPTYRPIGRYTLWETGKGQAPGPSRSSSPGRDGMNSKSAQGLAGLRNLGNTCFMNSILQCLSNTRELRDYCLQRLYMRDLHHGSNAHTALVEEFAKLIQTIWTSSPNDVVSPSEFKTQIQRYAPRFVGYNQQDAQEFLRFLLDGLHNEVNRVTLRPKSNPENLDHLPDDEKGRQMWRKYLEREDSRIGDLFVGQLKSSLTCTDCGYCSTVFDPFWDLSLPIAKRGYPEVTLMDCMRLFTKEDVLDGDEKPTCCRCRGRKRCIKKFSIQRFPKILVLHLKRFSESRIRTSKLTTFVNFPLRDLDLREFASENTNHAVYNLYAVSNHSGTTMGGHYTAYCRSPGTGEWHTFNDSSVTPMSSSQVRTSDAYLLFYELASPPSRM

With `CCC(CO)Nc1nc(CN2CCCCC2)nc2scc(-c3ccccc3)c12` (stereo not given) the Potency was “inactive”.

In the case of `COc1cc(C(=O)OCC(=O)Nc2c(F)c(F)c(F)c(F)c2F)cc(OC)c1OC`, the Potency is reported as “inactive”.

In the case of `O=C(c1ccccc1)N1CCN(C(=O)N2CCCCC2)CC1`, the Potency is reported as “inactive”.

With `CCOc1cc(N2CCOCC2)c(OCC)cc1NC(=O)Cc1cn2ccsc2n1` the Potency was “inactive”.

`COc1ccc(-c2csc(N3CCN(C(=O)c4ccco4)CC3)n2)cc1` was tested, and the Potency was “inactive”.

`Cc1ccc(SCC(=O)NCC(C)C)cc1` was tested, and the Potency was “inactive”.

`Cc1ccccc1C(=O)Nc1ccc2nc3n(c(=O)c2c1)CCC3` was tested, and the Potency was “inactive”.

With `C[C@@H]1CN([C@@H](C)CO)C(=O)c2cc(NC(=O)CCC(F)(F)F)ccc2O[C@H]1CN(C)S(=O)(=O)c1ccc(Cl)cc1` the Potency was “inactive”.

In the case of `CCC(C)c1ccc(O)c(N)c1` (stereo not given), the Potency is reported as “inactive”.

With `O=C(Nc1nnc(-c2ccco2)s1)C1CCCCC1` the Potency was “inactive”.

`CC(C)n1c(/C=C/[C@H](O)C[C@H](O)CC(=O)O)c(-c2ccc(F)cc2)c2ccccc21` was tested, and the Potency was “inactive”.

For `O=C(NC1CCCCC1)C(c1ccco1)N(Cc1ccco1)C(=O)c1ccco1` (stereo not given), the Potency was “inactive”.

For `Cn1nnnc1Sc1ncnc2scc(-c3ccc4c(c3)OCO4)c12`, the Potency was “inactive”.

With `CCOC(=O)c1c(C)c(C(=O)O)n(C)c1C` the Potency was “inactive”.

With `COc1ccc(S(=O)(=O)N(C)CC(=O)Nc2cccc(C(C)=O)c2)cc1Cl` the Potency was “inactive”.

In the case of `O=C(Nc1ccc(S(=O)(=O)Nc2ncccn2)cc1)c1ccc(S(=O)(=O)N2CCCC2)cc1`, the Potency is reported as “inactive”.

For `COCc1cc(C)nc(OCC(=O)N/N=C\c2cc(C)n(-c3cccc(C(F)(F)F)c3)c2C)c1C#N`, the Potency was “inactive”.

With `COCCn1c(CN(Cc2ccccc2)Cc2ccccc2)nc2c1c(=O)n(C)c(=O)n2C` the Potency was “inactive”.

`CC1CCCCN1CCNC(=O)c1cnn2ccccc12` (stereo not given) was tested, and the Potency was “inactive”.

`CC(=O)Nc1cc[n+](CC(=O)c2ccc(Cl)cc2)cc1` was tested, and the Potency was “inactive”.

With `CN(C)c1ccc(-c2ccccc2)nn1` the Potency was “inactive”.

In the case of `C=CCn1c(Br)nc2c1c(=O)n(C)c(=O)n2C`, the Potency is reported as “inactive”.

In the case of `O=C(O)C1CCN1C1CCCCC1` (stereo not given), the Potency is reported as “inactive”.

In the case of `C=CCn1c(O)c(C(CC)=NCCN2CCOCC2)c(=O)[nH]c1=O`, the Potency is reported as “inactive”.

In the case of `CCOC(=O)CN1C(=O)S/C(=C/c2ccc(O)c([N+](=O)[O-])c2)C1=O`, the Potency is reported as “inactive”.

For `CC(C)c1ccc(NC(=O)C(c2ccc3c(c2)OCO3)N2CCCCC2)cc1` (stereo not given), the Potency was “inactive”.

For `O=C(N/C(=C/c1cccnc1)C(=O)N1CCOCC1)c1ccco1`, the Potency was “inactive”.

For `CC1CCN(c2ccc3c(c2)S(=O)(=O)c2cccc(C(=O)NC4CC4)c2C3=O)CC1`, the Potency was “inactive”.

With `COc1ccc(-n2c(SCC(=O)N3CCN(c4ccccc4)CC3)nc3c(c2=O)SCC3)cc1` the Potency was “inactive”.

For `CN1CCN(Cc2c(O)ccc3c(=O)c(Oc4ccccc4Cl)c(C(F)(F)F)oc23)CC1`, the Potency was “inactive”.

With `CC(=O)Nc1ccc(Nc2cc(C)nc(Nc3ccc(NC(C)=O)cc3)n2)cc1` the Potency was “inactive”.

`O=C(Nc1ccncc1)c1ccc(S(=O)(=O)Nc2ccccc2)cc1` was tested, and the Potency was 14.7 µM (active).

With `O=C(CN1C(=O)/C(=C2\SC(=S)N(CCS(=O)(=O)O)C2=O)c2ccccc21)Nc1cccc(Br)c1` the Potency was 5.21 µM (active).

In the case of `CC(=O)c1ccc2c(c1)C1C=CCC1C(C(=O)O)N2` (stereo not given), the Potency is reported as 11.7 µM (active).

For `COc1ccc(CCNC(=O)COC(=O)CNS(=O)(=O)c2ccc(SC)c([N+](=O)[O-])c2)cc1`, the Potency was “inactive”.

With `CCOc1cc(/C=C2\C(=O)N(c3nc(-c4ccc(Br)cc4)cs3)N=C2c2ccccc2)ccc1O` the Potency was 4.65 µM (active).

With `COc1cc(OC)cc(-c2c(C#Cc3ccsc3)c3cc(-c4ccc(OC)c(OC)c4)ccc3n2C)c1` the Potency was “inactive”.

In the case of `CC(=O)Nc1ccc(NC(=O)C2CCCN(S(=O)(=O)c3ccc(Cl)cc3)C2)cc1` (stereo not given), the Potency is reported as “inactive”.

With `CC(C)CC(=O)NC(=S)Nc1nc(-c2ccc(Cl)cc2)cs1` the Potency was “inactive”.

For `Cc1cc(NC(=O)CN2C(=O)NC3(CCCCC3C)C2=O)no1` (stereo not given), the Potency was “inactive”.

For `O=C(NC1CCCCC1)C(c1ccco1)N(C(=O)c1csnn1)c1cccc(F)c1` (stereo not given), the Potency was “inactive”.

In the case of `Cc1ccc(CNC(=O)CCNS(=O)(=O)c2ccc(C)cc2)cc1`, the Potency is reported as “inactive”.

In the case of `Cc1ccc(C(=O)C(=S)N2CCOCC2)cc1`, the Potency is reported as “inactive”.

In the case of `O=C1c2ccccc2C(=O)N1CCCCn1c(=O)oc2ccccc21`, the Potency is reported as “inactive”.

In the case of `CCOC(=O)N1CCN(S(=O)(=O)c2ccc(C)cc2)C1c1ccc(OC)cc1` (stereo not given), the Potency is reported as “inactive”.

For `Cc1ccc(C(=O)c2coc3c2C(=O)C(=O)c2ccccc2-3)cc1`, the Potency was “inactive”.

`O=C(CSCc1cnn(-c2ccccc2)c1-n1cccc1)NCC1CCCO1` (stereo not given) was tested, and the Potency was “inactive”.

In the case of `Cc1nn(CC(=O)Nc2cccc(S(N)(=O)=O)c2)c(C)c1[N+](=O)[O-]`, the Potency is reported as “inactive”.

For `Cc1ccc(NC(=O)Cn2nc(C)c3ccccc3c2=O)cc1F`, the Potency was “inactive”.

In the case of `CCn1nc(C(=O)N[C@@H](CCSC)c2nc3ccccc3[nH]2)c2ccccc2c1=O`, the Potency is reported as “inactive”.

`CNc1nc(OCCNC(=O)Nc2ccccc2)nc(N2CCOCC2)n1` was tested, and the Potency was “inactive”.

In the case of `CC1CCCCN1CCNC(=O)CC1Oc2ccccc2NC1=O` (stereo not given), the Potency is reported as “inactive”.

With `CCOc1ccc(C=NNc2ccc(S(=O)(=O)Nc3ccccc3C(=O)O)cc2[N+](=O)[O-])cc1` the Potency was 7.36 µM (active).

For `CCCCn1c(SCC(=O)N2CCC(C)CC2)nc2cc(S(N)(=O)=O)ccc21`, the Potency was “inactive”.

In the case of `COC(=O)CCC(=O)Nc1sc2c(c1C#N)CCCC2`, the Potency is reported as “inactive”.

With `Cc1ccc(C(=O)NCCCc2ccccc2)s1` the Potency was “inactive”.

`NS(=O)(=O)c1ccc(NC(=O)CN2CCCCC2)cc1` was tested, and the Potency was “inactive”.

For `COc1ccc(CC(NC(C)=O)C(=O)NC2CCN(c3nc(C)cc(C)c3C#N)CC2)c(OC)c1` (stereo not given), the Potency was “inactive”.

With `O=C(NCCOC(=O)c1ccccc1C(=O)OCCNC(=O)c1cccnc1)c1cccnc1` the Potency was “inactive”.

`CCOc1ccc2[nH]c(=O)c(CN(Cc3cccs3)Cc3nnnn3C(C)(C)CC)cc2c1` was tested, and the Potency was “inactive”.

In the case of `O=C(NCCC1=CCCCC1)C1CCCN(S(=O)(=O)c2cnc[nH]2)C1` (stereo not given), the Potency is reported as “inactive”.

In the case of `CCOC(=O)c1ccc(NC(=O)C2=C(C)Nc3nc(CCCO)nn3C2c2cccc(C)c2)cc1` (stereo not given), the Potency is reported as “inactive”.

In the case of `O=C(CSc1nc(O)cc(=O)n1-c1ccccc1)NC1CCCCC1`, the Potency is reported as “inactive”.

With `C#CCOCCOCCOCCNc1nc(N2CCN(C(=O)CCCCCCCCCCNC(=O)[C@@H](CCC(=O)O)n3cc(CCCCCN)nn3)CC2)nc(N2CCN(C(=O)CCCCCCCCCCNC(=O)[C@H]([C@@H](C)CC)n3cc(CCCCCN)nn3)CC2)n1` the Potency was 11.7 µM (active).

In the case of `CCOc1cccc(NC(=O)/C(C#N)=C\c2cn(CC(=O)O)c3ccccc23)c1`, the Potency is reported as “inactive”.

For `Cc1cc(C)n2cc(CSc3nnnn3-c3ccccc3C)nc2n1`, the Potency was “inactive”.

`CCn1c(=O)c(C(=O)Nc2ccccc2S(N)(=O)=O)c(O)c2ccccc21` was tested, and the Potency was 13.1 µM (active).

`CC(C)C(C(=O)O)N1C(=O)/C(=C/C=C/c2ccco2)SC1=S` (stereo not given) was tested, and the Potency was 6.56 µM (active).

`O=C(NCc1ccccc1)C1CCC1` was tested, and the Potency was “inactive”.

With `Nc1c(C(=O)Nc2ccc(Cl)cc2)oc2ccccc12` the Potency was “inactive”.

`CCOc1ccccc1N(CC(=O)NC(C)(C)C)C(=O)c1ccc(CN2CCOCC2)o1` was tested, and the Potency was “inactive”.

For `O=C(Cc1ccc(S(=O)(=O)N2CCOCC2)s1)Nc1nc2c(s1)CCCC2`, the Potency was 14.7 µM (active).

For `C=CC[C@H](CC(=O)N[C@H](CO)Cc1ccccc1)C(=O)N[C@@H](COC(=O)[C@@H](CC=C)CC(=O)OC(C)(C)C)Cc1c[nH]c2ccccc12`, the Potency was “inactive”.

With `O=C1CCCc2nc(N3CCN(c4ccccc4)CC3)ncc21` the Potency was “inactive”.

With `CCCCNC(=O)Nc1ccccc1C(=O)NCc1ccco1` the Potency was “inactive”.

In the case of `CCOc1ccc(NC(=O)N(CCCN2CCOCC2)Cc2cccnc2)cc1`, the Potency is reported as “inactive”.

`O=C(CSc1nnc(SCc2ccccc2)s1)N/N=C/C=C/c1ccco1` was tested, and the Potency was 13.1 µM (active).

In the case of `CCCC(c1nnnn1Cc1ccc(OC)cc1)N1CCC(C(N)=O)CC1` (stereo not given), the Potency is reported as “inactive”.

With `COc1ccc(NC(=S)NC(=O)/C=C/c2ccco2)cc1` the Potency was “inactive”.

With `COc1ccc(OC)c(NC(=O)CSc2nc(O)cc(=O)n2CC(C)C)c1` the Potency was “inactive”.
